According to the OligoGym collection:

Each sequence was assayed against NAA35 (assay: pooled miR-30 sensor sort-seq; sequence = guide strand). Conditions: shRNA.
Also: reference of the scale not given here.

| Sequence | sensor-assay potency score (higher = more potent) |
| --- | --- |
| TAGTTCACCATTTCTTCCCTTT | 0.00785 |
| TAATTATTTTTGCATATCGAGG | -1.65 |
| TTATATAGGTAGCACTTGGGGG | -1.1 |
| TCTATTAACCTCATGGTCCGGG | 0.321 |
| TTATTATATAGGTAGCACTTGG | -0.806 |
| TACTGCTAAACATTGTTGGTGT | 0.709 |
| ATATATGTAATAGTACTCGTGC | 0.454 |
| TTATTTTTGCATATCGAGGGAA | 0.0226 |
| TATATAGGTAGCACTTGGGGGA | -0.0355 |
| TTATTCTATCTATTAATCTTGC | -0.493 |
| TATGTAATAGTACTCGTGCATA | -1.06 |
| TTAATTCTCGACAAGCTTCTTC | 0.731 |

The sequences below were run against NAALADL1 in the same assay as above. Conditions: shRNA.

| Sequence | sensor-assay potency score (higher = more potent) |
| --- | --- |
| TTCCCATACAGCACGTAGCGAT | -0.768 |
| TTGAGGGGCAGGAAGAAGCTGT | -0.568 |
| TAGACGCTCACATTCACCTGGC | 0.571 |
| TTACAGAGCAGGTCTCTTGCAT | -0.148 |
| TTGATGTCGGCAGGGTCTGTGT | -1.45 |
| TCTCACTGTAGTCACTGACTTT | -1.01 |
| TCTGTGTACACCAGCACCCCAG | -1.23 |
| TACAGAGCAGGTCTCTTGCATC | -0.894 |
| TTGTCGTAGATGCTCAGGTCGC | -1.1 |
| TTCTGCAGTGTTGATATGCGTT | -0.417 |

The sequences below were run against NAGA in the same assay as above. Conditions: shRNA.

| Sequence | sensor-assay potency score (higher = more potent) |
| --- | --- |
| TTGTCCAGCATCAGCACCTGGG | -0.84 |
| TCATATATCACAGACCCGGTGA | -0.0849 |
| TTGATTTTGATCATGAGTGGAT | 0.182 |
| TTGATGATCACTGTGAAGTTGG | 0.614 |
| TTCGAAAACTTCCAAATCCTGA | -0.213 |
| TTCGATGAGAGATTTTTCCTTG | 0.59 |
| TTTTCCTTGTGAATCCTGCGTC | 0.331 |
| TGAAGTTGGTTTCATCTCGGAG | -0.453 |
| TTGTCCAGTGTGGTGCCTGGGT | -0.646 |
| TTGAGCATGTCTACCTTCCACT | -1.03 |
| TTGCTCAGCAACGTCTGTGGGG | -0.463 |
| TTGGACAGGGCATAGAACCTGG | -0.532 |

Each sequence was assayed against NAGPA in the same assay as above. Conditions: shRNA.

| Sequence | sensor-assay potency score (higher = more potent) |
| --- | --- |
| TTTCAGCAGGAACTCCGCCATT | -1.66 |
| AGTAGCAAGTCGTCGTCGCGGG | -1.2 |
| AAGCCGAATAGTGCAAGCCGGA | -1.15 |
| TCTCGTCACACTCTGTGGCTTG | 0.00905 |
